# Experimental data: PubChem BioAssay (Tox21)
# Several values for one entry are separate records, joined by “and”; a condition that tells them apart may be missing. Equal entries are not always repeated. Inconclusive results are not listed. A call without a number means that no potency is given here. Some structures have more than one record in an assay (separate samples or runs), and their calls can disagree. Activity calls are given as the source filed them. Unless noted, the call rests on the fitted dose curve.
# Experiments:
# [1] = Nuclear factor erythroid 2-related factor 2/antioxidant responsive element (Nrf2/ARE) small molecule agonists: qHTS cell viability counter screen in human keratinocytes (AID 1919968; active means well fitted curve in the direction sought with a large enough effect in the repeat runs; an effect the other way counts as inactive or inconclusive; further: nearly all actives have a fitted effect of over 55% in size; further: potency means the concentration at half of the fitted maximal effect)
# In short: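 CellTiter-Fluor fluorescence, read 1 h after reagent, gave viability in the same wells as the ARE-luciferase assay. KeratinoSens cells (1,500/well) had 23 h compound exposure at 37 C/5% CO2 following 5 h plating.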
# [2] = Nuclear factor erythroid 2-related factor 2/antioxidant responsive element (Nrf2/ARE) small molecule agonists: luciferase reporter gene qHTS assay in human keratinocytes (AID 1919969); further: nearly all actives have a fitted effect of over 35% in size; further: potency means the concentration at half of the fitted maximal effect
# [3] = molecular target: Gonadotropin-releasing hormone receptor (Homo sapiens) (UniProt P30968); assay: Human gonadotropin-releasing hormone receptor (GnRHR) small molecule agonists, calcium flux assay in GnRHR-HEK293 cells (AID 1920063); further: nearly all actives have a fitted effect of over 35% in size; further: potency means the concentration at half of the fitted maximal effect
# In short: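 Agonist mode: compounds at 15 concentrations, in triplicate, went onto calcium dye-loaded GnRHR-HEK293 cells. Intracellular calcium was then followed as 480/540 nm fluorescence at 1 s intervals over 3 min.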
# [4] = molecular target: KiSS-1 receptor (Homo sapiens) (UniProt Q969F8); assay: Human kisspeptin (KISS1R) small molecule agonists, calcium flux assay in KISS1R-HEK293 cells (AID 1920064; active means well fitted curve in the direction sought with a large enough effect in the repeat runs; an effect the other way counts as inactive or inconclusive)
# In short: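 Agonist mode: intracellular calcium rise tracked at 1 s intervals over 3 min (480/540 nm) immediately after compound addition to dye-loaded KISS1R-HEK293 stable cells. Each compound tested at 15 concentrations in triplicate.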
# [5] = G protein-coupled receptor (GPCR) small molecule agonists, calcium flux assay: HEK293 wild type cell line counter screen (AID 1920065)
# In short: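 Calcium flux counter screen: compound added in agonist mode at 15 concentrations in triplicate to dye-loaded parental HEK293 cells. Fluorescence (480/540) read kinetically for 3 min; ATP served as positive control.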
# [6] = p53 small molecule agonists, cell-based qHTS assay with human liver microsomes (AID 1963577)
# In short: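 p53RE-bla reporter cells were pre-incubated 5 h at 37 C, then treated with compounds plus human liver microsomes (0.5 mg/mL final) and NADPH (0.5 mg/mL final) for 16 h at 37 C. Beta-lactamase activity was read by LiveBLAzer fluorescence after 2 h at room temperature.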
# [7] = p53 small molecule agonists, cell-based qHTS assay with rat liver microsomes (AID 1963578)
# In short: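 p53RE-bla cells were exposed to compounds together with rat liver microsomes (0.5 mg/mL final) and NADPH (0.5 mg/mL final) for 16 h at 37 C, then read by LiveBLAzer beta-lactamase fluorescence after 2 h at room temperature.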
# [8] = p53 small molecule agonists, cell-based qHTS assay with human liver microsomes: qHTS cell viability counter screen (AID 1963579); further: nearly all actives have a fitted effect of over 45% in size; further: potency means the concentration at half of the fitted maximal effect
# In short: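 p53RE-bla cells (4,000/well) were pre-incubated 5 h at 37 C, then given compounds in DMSO plus human liver microsomes (0.5 mg/mL final) and NADPH (0.5 mg/mL final) for 16 h at 37 C. Viability was read by CellTiter-Glo luminescence.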
# [9] = p53 small molecule agonists, cell-based qHTS assay with rat liver microsomes: qHTS cell viability counter screen (AID 1963580); further: nearly all actives have a fitted effect of over 45% in size; further: potency means the concentration at half of the fitted maximal effect
# In short: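 Luminescent ATP readout (CellTiter-Glo, 30 min at room temperature) reports viability of p53RE-bla HCT-116 cells after 16 h at 37 C with test compounds under metabolic activation by rat liver microsomes and NADPH at 0.5 mg/mL final each.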
# [10] = p53 small molecule agonists, cell-based qHTS assay: qHTS cell viability counter screen (AID 1963581); further: nearly all actives have a fitted effect of over 45% in size; further: potency means the concentration at half of the fitted maximal effect
# In short: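 Counter screen read by CellTiter-Glo luminescence (ATP content, 30 min at room temperature), run in the same wells as the beta-lactamase reporter read. HCT-116 p53RE-bla cells saw compounds for 16 h at 37 C.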
# [11] = p53 small molecule agonists, cell-based qHTS assay (AID 1963582; active means well fitted activation curve with a large enough effect in the signal ratio in the repeat runs, not every such curve was filed as active; the % refers to the signal ratio)
# In short: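 Read-out is beta-lactamase FRET fluorescence after 2 h at room temperature with LiveBLAzer B/G substrate. p53 response element-bla cells were treated 16 h at 37 C with compounds in DMSO, added 5 h after seeding.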
# [12] = molecular target: 5-hydroxytryptamine receptor 2A (Homo sapiens) (UniProt P28223); assay: 5-hydroxytryptamine receptor 2A (HTR2A) small molecule antagonists, cell-based qHTS assay (AID 1963586); further: nearly all actives have a fitted effect of over 45% in size; further: potency means the concentration at half of the fitted maximal effect
# In short: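 CHO cells stably expressing human HTR2A were plated for 18 h at 37 C, then loaded with calcium dye for 1 h. Compounds were preincubated 5 min at room temperature before DOI (4 nM solution) was added. Kinetic fluorescence was read for 3 min.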
# [13] = molecular target: 5-hydroxytryptamine receptor 2A (Homo sapiens) (UniProt P28223); assay: 5-hydroxytryptamine receptor 2A (HTR2A) small molecule agonists, cell-based qHTS assay (AID 1963587); further: nearly all actives have a fitted effect of over 30% in size; further: potency means the concentration at half of the fitted maximal effect
# In short: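 HTR2A-CHO cells, plated 18 h at 37 C/5% CO2, dye-loaded 1 h at 37 C; compounds in DMSO added by pin tool (agonist mode). Intracellular calcium flux read as kinetic fluorescence on FDSS over 2 min at 1 s intervals.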
# [14] = molecular target: Muscarinic acetylcholine receptor M1 (Homo sapiens) (UniProt P11229); assay: Cholinergic receptor muscarinic 1 (CHRM1) small molecule antagonists, cell-based qHTS assay (AID 1963588); further: nearly all actives have a fitted effect of over 40% in size; further: potency means the concentration at half of the fitted maximal effect
# In short: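 Compounds were tested at 15 concentrations in three independent runs. Dye-loaded CHRM1-CHO cells were exposed 5 min at room temperature before stimulation by acetylcholine added at 50nM. Intracellular calcium was read kinetically on FDSS for 3 min.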
# [15] = molecular target: Muscarinic acetylcholine receptor M1 (Homo sapiens) (UniProt P11229); assay: Cholinergic receptor muscarinic 1 (CHRM1) small molecule agonists, cell-based qHTS assay (AID 1963589); further: nearly all actives have a fitted effect of over 35% in size
# In short: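 Agonist-mode calcium-flux screen: compounds at 15 concentrations, three independent runs, were pin-transferred onto dye-loaded human CHRM1-CHO cells. Fluorescence was then recorded kinetically every second over minutes.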
# [16] = cAMP Responsive Elements (CRE) small molecule agonists, cell-based qHTS assay (AID 1963590)
# In short: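 Agonist mode: compound added to CRE-bla HEK 293T cells (2,000/well, 18 h after plating) for 3 h at 37 C/5% CO2. Reporter activity detected via FRET beta-lactamase substrate, 2 h room-temperature loading.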
# [17] = molecular target: Beta-2 adrenergic receptor (Homo sapiens) (UniProt P07550); assay: Adrenergic beta2 receptor (ADRB2) small molecule antagonists, cell-based qHTS assay (AID 1963592); further: series mostly up to about 92 µM; nearly all actives have a fitted effect of over 50% in size
# In short: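 Assay format: CHO-ADRB2 cells, 18-20hr seeding at 37C/5% CO2, then compound plus 1nM isoproterenol agonist mix for 0.5hr RT. Homogeneous time-resolved fluorescence cAMP detection after 1hr, expressed as 665/615 nm ratio.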
# [18] = molecular target: D(2) dopamine receptor (Homo sapiens) (UniProt P14416); assay: Dopamine D2 receptor (DRD2) small molecule agonists, cell-based qHTS assay (AID 1963594); further: nearly all actives have a fitted effect of over 35% in size
# In short: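 HEK293 cells stably expressing DRD2 were cultured 24 h at 37 C, then given Ro20-1724 (0.1 mM final) and compounds for 10 min at room temperature. NKH477 (200nM) was then added for 30 min. cAMP was read by HTRF.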
# [19] = molecular target: D(2) dopamine receptor (Homo sapiens) (UniProt P14416); assay: Dopamine D2 receptor (DRD2) small molecule antagonists, cell-based qHTS assay (AID 1963595; active means well fitted inhibition curve with a large enough effect in the signal ratio in the repeat runs, with a control signal flat; the % refers to the signal ratio)
# In short: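 HEK293 cells stably expressing DRD2 were preincubated with 0.1 mM Ro20-1724, then with compound for 10 min at room temperature. Cells were stimulated with 200 nM NKH477 plus 12 nM quinpirole for 30 min, and cAMP was read by HTRF.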
# [20] = cAMP Responsive Elements (CRE) small molecule antagonists, cell-based qHTS assay (AID 1963591; active means well fitted inhibition curve with a large enough effect in the signal ratio in the repeat runs, not every such curve was filed as active; the % refers to the signal ratio)
# In short: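 Antagonist mode: compounds are added alongside the adenylyl cyclase activator NKH477 (0.25 uM final) to CRE-bla HEK293T cells for 3 h. LiveBLAzer FRET substrate, 2 h at room temperature, reports bla expression.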
# Gonadotropin-releasing hormone receptor (Homo sapiens), sequence (P30968 whole entry, looked up): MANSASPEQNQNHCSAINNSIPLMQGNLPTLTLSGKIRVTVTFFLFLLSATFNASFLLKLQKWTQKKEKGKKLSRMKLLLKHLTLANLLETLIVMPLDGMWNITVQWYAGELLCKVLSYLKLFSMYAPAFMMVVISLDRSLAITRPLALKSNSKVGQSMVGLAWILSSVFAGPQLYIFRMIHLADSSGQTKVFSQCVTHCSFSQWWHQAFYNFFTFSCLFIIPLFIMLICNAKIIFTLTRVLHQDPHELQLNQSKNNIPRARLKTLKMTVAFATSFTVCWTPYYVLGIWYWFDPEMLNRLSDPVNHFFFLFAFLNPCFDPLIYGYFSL
# Beta-2 adrenergic receptor (Homo sapiens), sequence (P07550 whole entry, looked up): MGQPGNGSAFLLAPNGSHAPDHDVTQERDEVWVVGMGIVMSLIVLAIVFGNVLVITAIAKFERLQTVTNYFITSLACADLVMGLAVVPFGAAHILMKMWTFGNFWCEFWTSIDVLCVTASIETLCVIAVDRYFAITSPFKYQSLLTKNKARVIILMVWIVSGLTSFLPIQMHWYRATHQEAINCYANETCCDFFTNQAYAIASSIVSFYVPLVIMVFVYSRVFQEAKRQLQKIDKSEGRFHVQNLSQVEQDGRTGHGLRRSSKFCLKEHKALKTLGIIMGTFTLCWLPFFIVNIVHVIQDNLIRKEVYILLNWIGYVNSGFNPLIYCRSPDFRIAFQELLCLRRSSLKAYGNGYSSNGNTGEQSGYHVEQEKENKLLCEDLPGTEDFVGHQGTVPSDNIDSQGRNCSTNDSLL
# D(2) dopamine receptor (Homo sapiens), sequence (P14416 whole entry, looked up): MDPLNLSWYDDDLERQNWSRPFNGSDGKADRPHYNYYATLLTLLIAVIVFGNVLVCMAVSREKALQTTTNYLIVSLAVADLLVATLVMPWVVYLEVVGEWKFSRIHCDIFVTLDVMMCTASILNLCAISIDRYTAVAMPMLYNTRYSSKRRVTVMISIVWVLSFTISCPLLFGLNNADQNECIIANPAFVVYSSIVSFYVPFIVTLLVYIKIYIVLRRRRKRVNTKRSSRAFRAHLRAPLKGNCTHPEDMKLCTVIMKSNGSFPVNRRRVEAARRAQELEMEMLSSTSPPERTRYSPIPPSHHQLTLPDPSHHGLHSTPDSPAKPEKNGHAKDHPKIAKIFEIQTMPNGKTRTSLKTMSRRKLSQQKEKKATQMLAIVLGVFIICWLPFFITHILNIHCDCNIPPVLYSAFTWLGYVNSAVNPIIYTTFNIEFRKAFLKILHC
# Muscarinic acetylcholine receptor M1 (Homo sapiens), sequence (P11229 whole entry, looked up): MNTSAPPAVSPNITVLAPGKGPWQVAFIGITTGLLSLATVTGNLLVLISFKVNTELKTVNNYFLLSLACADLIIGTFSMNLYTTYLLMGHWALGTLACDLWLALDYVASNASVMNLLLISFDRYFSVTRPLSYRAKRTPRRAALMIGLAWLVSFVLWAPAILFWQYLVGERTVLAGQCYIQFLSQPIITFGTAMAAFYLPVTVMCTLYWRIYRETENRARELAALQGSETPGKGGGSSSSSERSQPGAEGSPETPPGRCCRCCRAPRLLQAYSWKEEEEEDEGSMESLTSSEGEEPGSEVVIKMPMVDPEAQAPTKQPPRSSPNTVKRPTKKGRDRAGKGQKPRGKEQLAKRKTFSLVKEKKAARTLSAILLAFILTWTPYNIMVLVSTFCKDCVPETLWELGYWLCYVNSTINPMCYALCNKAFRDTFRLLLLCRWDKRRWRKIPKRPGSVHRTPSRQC
# KiSS-1 receptor (Homo sapiens), sequence (Q969F8 whole entry, looked up): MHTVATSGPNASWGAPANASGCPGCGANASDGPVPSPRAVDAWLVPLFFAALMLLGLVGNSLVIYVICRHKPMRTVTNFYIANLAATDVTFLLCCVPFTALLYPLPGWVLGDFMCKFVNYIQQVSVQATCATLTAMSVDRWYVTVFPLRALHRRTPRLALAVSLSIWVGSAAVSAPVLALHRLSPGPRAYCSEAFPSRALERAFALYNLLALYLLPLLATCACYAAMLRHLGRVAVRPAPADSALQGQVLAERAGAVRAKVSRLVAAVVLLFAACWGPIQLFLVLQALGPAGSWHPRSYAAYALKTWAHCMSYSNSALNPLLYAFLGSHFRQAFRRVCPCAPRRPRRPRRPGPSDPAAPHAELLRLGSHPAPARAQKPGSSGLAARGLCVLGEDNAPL
# 5-hydroxytryptamine receptor 2A (Homo sapiens), sequence (P28223 whole entry, looked up): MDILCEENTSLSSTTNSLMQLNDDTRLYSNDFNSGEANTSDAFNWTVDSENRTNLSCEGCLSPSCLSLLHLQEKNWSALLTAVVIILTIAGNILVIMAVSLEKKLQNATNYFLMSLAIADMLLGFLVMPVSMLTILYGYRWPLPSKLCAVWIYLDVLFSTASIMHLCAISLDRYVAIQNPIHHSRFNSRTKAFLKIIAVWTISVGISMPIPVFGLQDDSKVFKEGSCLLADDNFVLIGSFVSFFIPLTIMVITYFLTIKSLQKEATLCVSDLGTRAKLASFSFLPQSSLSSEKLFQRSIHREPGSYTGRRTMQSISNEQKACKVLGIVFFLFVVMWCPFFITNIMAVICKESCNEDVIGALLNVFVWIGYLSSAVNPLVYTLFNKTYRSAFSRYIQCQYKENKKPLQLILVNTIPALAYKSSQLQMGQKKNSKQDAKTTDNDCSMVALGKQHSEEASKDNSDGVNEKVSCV
SMILES,Potency [1],Potency [2],Potency [3],Potency [4],Potency [5],Potency [6],Potency [7],Potency [8],Potency [9],Potency [10],Potency [11],Potency [12],Potency [13],Potency [14],Potency [15],Potency [16],Potency [17],Potency [18],Potency [19],Potency [20]
OCC(Cl)CCl (configuration not stated),inactive,inactive,inactive,inactive,inactive,inactive,inactive,inactive,inactive,inactive,inactive,inactive,inactive,inactive,inactive,inactive,inactive,inactive,inactive,–
ClC(Cl)(Cl)c1ccccc1,inactive,inactive,inactive,inactive,inactive,inactive,inactive,inactive,inactive,inactive,inactive,inactive,inactive,inactive,inactive,–,inactive,inactive,inactive,inactive
COP(=O)(CCC(=O)NCO)OC,inactive,inactive,inactive,inactive,inactive,inactive,inactive,inactive,inactive,inactive,inactive,inactive,inactive,inactive,inactive,inactive,inactive,–,inactive,inactive
CCCCCCCCCCCC[N+](C)(C)CCOc1ccccc1,27.3 µM (active),inactive,38.9 µM (active) and 16.9 µM (active),inactive,inactive,inactive,inactive,45.8 µM (active) and inactive,45.8 µM (active) and inactive,45.8 µM (active) and inactive,inactive,133 nM (active) and 46 nM (active),43.7 µM (active),748 nM (active) and inactive,inactive,–,inactive,inactive,–,inactive
CC(C)c1ccc(NC(=O)N(C)C)cc1,inactive,inactive,inactive,inactive,inactive,inactive,inactive,inactive,inactive,inactive,inactive,inactive,inactive,inactive,inactive,inactive,inactive,–,inactive,inactive
O=C(O)C(F)(F)C(F)(F)C(F)(F)C(F)(F)C(F)(F)C(F)(F)F,inactive,inactive,inactive,inactive,inactive,inactive,inactive,inactive,inactive,inactive,inactive,inactive,inactive,inactive,inactive,inactive,inactive,inactive,–,–
CCCC1CCCCN1 (configuration not stated),inactive,inactive,inactive,inactive,inactive,inactive,inactive,inactive,inactive,inactive,inactive,inactive,inactive,inactive,inactive,–,inactive,inactive,inactive,inactive
CCCCC(CC)CO[N+](=O)[O-] (configuration not stated),inactive,inactive,inactive,inactive,inactive,inactive,inactive,inactive,inactive,inactive,inactive,inactive,inactive,inactive,inactive,inactive,–,inactive,inactive,inactive
Nc1ccc2ccccc2c1,inactive,37.2 µM (active) and 27.3 µM (active),inactive,inactive,inactive,inactive,inactive,inactive,inactive,inactive,inactive,inactive,inactive,inactive,inactive,inactive,inactive,inactive,inactive,inactive
CCC(Br)(CC)C(=O)NC(N)=O,inactive,inactive,inactive,inactive,inactive,inactive,inactive,inactive,inactive,inactive,inactive,inactive,inactive,inactive,inactive,inactive,–,–,inactive,inactive
CCCCCCCCSC(=O)Oc1cc(Cl)nnc1-c1ccccc1,inactive,inactive,inactive,inactive,inactive,inactive,inactive,inactive,inactive,inactive,inactive,inactive,inactive,inactive,inactive,inactive,inactive,–,inactive,inactive
Nc1ccncc1,inactive,inactive,inactive,inactive,inactive,inactive,inactive,inactive,inactive,inactive,inactive,inactive,inactive,–,inactive,inactive,inactive,inactive,inactive,inactive
O=C(O)C(Br)Br,inactive,inactive,inactive,inactive,inactive,inactive,inactive,inactive,inactive,inactive,inactive,inactive,–,inactive,inactive,inactive,inactive,inactive,–,inactive
C(CCOCC1CO1)COCC1CO1 (configuration not stated),inactive,30.2 µM (active),inactive,inactive,inactive,inactive,inactive,inactive,inactive,inactive,inactive,inactive,inactive,–,inactive,inactive,inactive,inactive,inactive,inactive
CCNc1nc(Cl)nc(NC(C)(C)C#N)n1,inactive,inactive,inactive,inactive,inactive,inactive,inactive,inactive,inactive,inactive,inactive,inactive,inactive,–,inactive,inactive,inactive,inactive,inactive,inactive
